# The source made the active and inactive calls. How the source made its calls: active means hit-call score of the fitted dose curve at least 0.9, where 1 is the maximum; inactive means score below 0.9.
# Experiments:
# [1] = molecular target: Bile acid receptor (Homo sapiens) (UniProt Q96RI1); assay: ATG_IR1_CIS: Attagene CIS-FACTORIAL HepG2 Assay for human Nuclear Receptor Subfamily 1 Group H Member 4 (NR1H4), IR1 submotif (AID 2282946); conditions: IR1 reporter transcription, actives raise or lower the signal
# Sequence of Bile acid receptor (Homo sapiens) (Q96RI1 whole entry, looked up): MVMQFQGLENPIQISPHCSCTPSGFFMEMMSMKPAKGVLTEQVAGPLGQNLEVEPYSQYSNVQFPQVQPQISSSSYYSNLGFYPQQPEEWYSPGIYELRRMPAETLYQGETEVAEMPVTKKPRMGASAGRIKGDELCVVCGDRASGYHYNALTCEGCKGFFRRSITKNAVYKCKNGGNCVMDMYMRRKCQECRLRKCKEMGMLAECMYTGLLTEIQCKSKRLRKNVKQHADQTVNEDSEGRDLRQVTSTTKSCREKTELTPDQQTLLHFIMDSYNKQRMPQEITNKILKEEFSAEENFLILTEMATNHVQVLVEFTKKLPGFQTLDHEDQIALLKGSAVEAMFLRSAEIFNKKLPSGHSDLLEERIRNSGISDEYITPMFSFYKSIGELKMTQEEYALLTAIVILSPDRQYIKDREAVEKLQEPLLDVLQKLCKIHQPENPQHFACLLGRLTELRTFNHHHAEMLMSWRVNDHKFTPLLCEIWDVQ
# In short: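 Readout: reporter transcript levels by RT-PCR with fluorescent capillary electrophoresis, from HepG2 cells transiently transfected with multiplexed cis-regulated reporters and dosed 24 h. Gain- or loss-of-signal fitted versus DMSO negative control.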
# [2] = ATG_GRE_CIS: Attagene CIS-FACTORIAL HepG2 Assay for human Glucocorticoid Response Elements (GRE) (AID 2282947); conditions: HepG2 GRE cis-reporter, Attagene multiplex mRNA; actives raise or lower the signal
# In short: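 Cells (HepG2) bearing transfected cis-promoter reporter transcription units were treated with chemical for 24 hours. Reporter mRNA was measured via RT-PCR with capillary electrophoresis, and activity was fitted in both directions relative to DMSO.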
# [3] = ATG_ISRE_CIS: Attagene CIS-FACTORIAL HepG2 Assay for human Interferon Regulatory Factor 1 (IRF1) binding to an Interferon-Stimulated Response Element (ISRE) (AID 2282948); conditions: HepG2 ISRE cis-reporter (Attagene), mRNA transcription readout; actives raise or lower the signal
# In short: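 Multiplexed mRNA reporter readout in human liver HepG2 cells: cis-element-driven reporters transfected, compound added for 24 h, transcripts amplified, fluorescently labelled and sized by capillary electrophoresis; curve fitting bidirectional against DMSO.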
# [4] = ATG_M_32_CIS: Attagene CIS-FACTORIAL HepG2 Assay for M32 Transcription Factor (Internal Marker) (AID 2282949); conditions: HepG2 Attagene cis-factorial M32 reporter, mRNA; actives raise or lower the signal;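 further: background control marker of the multiplexed CIS panel rather than a real target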
# In short: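 HepG2 human liver cells transiently transfected with cis-promoter-driven multiple reporter transcription units, dosed 24 h. Reporter mRNA quantified by RT-PCR, FAM-labelled primer extension, HpaI digest and capillary electrophoresis; bidirectional fit versus DMSO baseline.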
# [5] = ATG_M_06_CIS: Attagene CIS-FACTORIAL HepG2 Assay for M06 Transcription Factor (Internal Marker) (AID 2282950); conditions: HepG2 Attagene CIS-FACTORIAL M06 internal marker reporter; actives raise or lower the signal
# In short: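 Internal background marker within multiplexed cis-reporter HepG2 system. Cells transiently transfected, dosed 24 h; reporter mRNA measured by RT-PCR, HpaI digestion and capillary electrophoresis. Bidirectional fit relative to DMSO.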
# [6] = molecular target: Hypoxia-inducible factor 1-alpha (Homo sapiens) (UniProt Q16665); assay: ATG_HIF1a_CIS: Attagene CIS-FACTORIAL HepG2 Assay for human Hypoxia Inducible Factor 1 (HIF1A) (AID 2282951); conditions: HepG2 Attagene cis-factorial HIF1a reporter transcription; actives raise or lower the signal
# Sequence of Hypoxia-inducible factor 1-alpha (Homo sapiens) (Q16665 whole entry, looked up): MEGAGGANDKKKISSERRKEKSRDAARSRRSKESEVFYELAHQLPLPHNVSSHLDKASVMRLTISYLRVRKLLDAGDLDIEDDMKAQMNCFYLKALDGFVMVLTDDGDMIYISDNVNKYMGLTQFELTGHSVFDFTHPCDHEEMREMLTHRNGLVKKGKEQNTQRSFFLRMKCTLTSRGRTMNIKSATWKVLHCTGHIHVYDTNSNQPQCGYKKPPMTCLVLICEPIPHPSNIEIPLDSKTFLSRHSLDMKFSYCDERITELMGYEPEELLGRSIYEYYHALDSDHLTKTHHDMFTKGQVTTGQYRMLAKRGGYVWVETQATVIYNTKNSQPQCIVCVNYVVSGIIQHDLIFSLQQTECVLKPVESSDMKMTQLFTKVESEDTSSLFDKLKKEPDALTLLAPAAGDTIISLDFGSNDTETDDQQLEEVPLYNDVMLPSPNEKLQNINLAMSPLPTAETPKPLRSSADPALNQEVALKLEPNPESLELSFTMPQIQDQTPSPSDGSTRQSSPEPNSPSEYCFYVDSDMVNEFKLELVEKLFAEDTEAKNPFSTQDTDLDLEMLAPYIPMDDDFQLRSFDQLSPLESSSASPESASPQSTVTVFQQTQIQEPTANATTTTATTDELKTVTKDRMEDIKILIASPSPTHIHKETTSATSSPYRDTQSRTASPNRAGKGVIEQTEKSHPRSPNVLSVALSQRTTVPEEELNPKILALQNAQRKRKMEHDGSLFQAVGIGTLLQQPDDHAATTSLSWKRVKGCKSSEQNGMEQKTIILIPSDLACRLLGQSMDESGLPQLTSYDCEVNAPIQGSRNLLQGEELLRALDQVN
# In short: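 HepG2 cells transiently transfected with multiplexed cis-promoter reporter units; reporter mRNA read 24 h after dosing by RT-PCR, 6-FAM primer-extension labelling, HpaI digestion and capillary electrophoresis. Bidirectional fit versus DMSO baseline.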
# [7] = molecular target: Hepatocyte nuclear factor 6 (Homo sapiens) (UniProt Q9UBC0); assay: ATG_HNF6_CIS: Attagene CIS-FACTORIAL HepG2 Assay for human Hepatocyte Nuclear Factor 6 (HNF6) (AID 2282952); conditions: HepG2 Attagene cis-factorial HNF6 reporter transcription; actives raise or lower the signal
# Sequence of Hepatocyte nuclear factor 6 (Homo sapiens) (Q9UBC0 whole entry, looked up, the tested form may be a part): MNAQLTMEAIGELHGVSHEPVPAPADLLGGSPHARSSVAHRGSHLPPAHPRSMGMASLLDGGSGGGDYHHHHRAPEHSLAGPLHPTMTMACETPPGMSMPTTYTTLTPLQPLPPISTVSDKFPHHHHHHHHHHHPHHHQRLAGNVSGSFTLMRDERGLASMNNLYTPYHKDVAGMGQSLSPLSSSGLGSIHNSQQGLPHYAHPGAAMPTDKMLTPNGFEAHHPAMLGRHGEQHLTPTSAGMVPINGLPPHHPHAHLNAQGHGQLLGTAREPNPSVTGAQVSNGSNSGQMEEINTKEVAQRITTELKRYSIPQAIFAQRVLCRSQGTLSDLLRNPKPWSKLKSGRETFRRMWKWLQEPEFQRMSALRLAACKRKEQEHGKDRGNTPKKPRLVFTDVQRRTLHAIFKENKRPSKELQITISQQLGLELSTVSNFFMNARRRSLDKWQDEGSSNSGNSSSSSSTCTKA
# In short: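 First, HepG2 cells were transfected with the multiplexed cis reporter library and dosed with chemical for 24 h. Next, RNA was reverse-transcribed, PCR-amplified and fluorescently labelled. Finally, HpaI-digested fragments were read by capillary electrophoresis.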
# [8] = molecular target: Heat shock factor protein 1 (Homo sapiens) (UniProt Q00613); assay: ATG_HSE_CIS: Attagene CIS-FACTORIAL HepG2 Assay for human Heat Shock Transcription Factor 1 (HSE) (AID 2282953); conditions: HepG2 HSE cis-reporter, Attagene RNA transcription; actives raise or lower the signal
# Sequence of Heat shock factor protein 1 (Homo sapiens) (Q00613 whole entry, looked up): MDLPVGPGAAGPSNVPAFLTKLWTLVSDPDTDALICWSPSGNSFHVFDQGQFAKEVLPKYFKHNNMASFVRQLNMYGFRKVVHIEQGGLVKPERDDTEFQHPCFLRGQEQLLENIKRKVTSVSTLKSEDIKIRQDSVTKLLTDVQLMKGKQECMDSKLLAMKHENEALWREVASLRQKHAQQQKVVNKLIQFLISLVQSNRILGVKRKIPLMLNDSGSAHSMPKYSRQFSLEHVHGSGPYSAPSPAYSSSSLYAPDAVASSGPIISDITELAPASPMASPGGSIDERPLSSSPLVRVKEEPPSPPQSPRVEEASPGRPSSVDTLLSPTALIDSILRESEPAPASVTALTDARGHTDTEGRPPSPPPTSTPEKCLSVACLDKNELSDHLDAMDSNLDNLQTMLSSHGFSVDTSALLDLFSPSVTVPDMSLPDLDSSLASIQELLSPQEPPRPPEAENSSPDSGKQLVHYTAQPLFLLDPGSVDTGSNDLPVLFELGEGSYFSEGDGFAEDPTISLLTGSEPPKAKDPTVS
# In short: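 HepG2 cells transfected with cis-promoter reporter units sensing endogenous transcription factor activity; reporter mRNA quantified 24 h post-dose by RT-PCR and capillary electrophoresis of 6-FAM-labelled products. Bidirectional fitting against DMSO.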
# [9] = ATG_MRE_CIS: Attagene CIS-FACTORIAL HepG2 Assay for human Metal Responsive Element (MRE) (AID 2282954); conditions: HepG2 MRE cis-reporter transcription, Attagene multiplex; actives raise or lower the signal
# In short: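 Cells were transfected with cis-promoter reporter transcription units, then dosed for 24 h. RNA was reverse-transcribed, amplified, fluorescently labelled and resolved by capillary electrophoresis, and activity was fitted in both directions relative to DMSO.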
# [10] = ATG_PBREM_CIS: Attagene CIS-FACTORIAL HepG2 Assay for human Phenobarbital-responsive Enhancer Module (PBREM) (AID 2282955); conditions: HepG2 PBREM cis-reporter, Attagene multiplexed transcription; actives raise or lower the signal
# In short: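 HepG2 cells transiently transfected with multiple cis-regulated reporter transcription units; endogenous factor activity at the PBREM element measured as reporter mRNA 24 h after dosing, via RT-PCR and capillary electrophoresis of fluorescent fragments; bidirectional fitting versus DMSO.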
# [11] = molecular target: Paired box protein Pax-6 (Homo sapiens) (UniProt P26367); assay: ATG_Pax6_CIS: Attagene CIS-FACTORIAL HepG2 Assay for human Paired Box 6 (PAX6) (AID 2282956); conditions: HepG2 CIS-FACTORIAL PAX6 reporter transcription, RNA readout; actives raise or lower the signal
# Sequence of Paired box protein Pax-6 (Homo sapiens) (P26367 whole entry, looked up): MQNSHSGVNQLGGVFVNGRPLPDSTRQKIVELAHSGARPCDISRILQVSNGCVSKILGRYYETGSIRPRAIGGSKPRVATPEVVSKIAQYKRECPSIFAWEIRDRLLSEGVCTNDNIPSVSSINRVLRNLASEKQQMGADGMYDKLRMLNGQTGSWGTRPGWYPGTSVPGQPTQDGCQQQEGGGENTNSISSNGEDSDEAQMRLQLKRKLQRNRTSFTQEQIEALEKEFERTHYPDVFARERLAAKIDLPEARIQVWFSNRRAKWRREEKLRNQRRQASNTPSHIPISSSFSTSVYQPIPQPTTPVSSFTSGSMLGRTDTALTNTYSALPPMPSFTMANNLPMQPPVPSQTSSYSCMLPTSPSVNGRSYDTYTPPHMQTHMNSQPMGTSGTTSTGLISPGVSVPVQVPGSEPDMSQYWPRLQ
# In short: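 Fluorescent RT-PCR products separated by capillary electrophoresis report PAX6-linked promoter mRNA in HepG2 cells 24 h post-dose. Curves fitted bidirectionally, DMSO as negative control.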
# [12] = ATG_PXRE_CIS: Attagene CIS-FACTORIAL HepG2 Assay for human Pregnane X Receptor Element (PXRE) (AID 2282957); conditions: HepG2 Attagene CIS-FACTORIAL PXRE reporter, mRNA; actives raise or lower the signal
# In short: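 After a 24 h chemical incubation, total RNA from transfected HepG2 cells was reverse-transcribed and reporter cDNA amplified, FAM-labeled, HpaI-digested and sized by capillary electrophoresis. DMSO served as baseline for bidirectional curve fitting.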
# [13] = ATG_PPRE_CIS: Attagene CIS-FACTORIAL HepG2 Assay for human Peroxisome Proliferator-activated Response Element (PPRE) (AID 2282958); conditions: HepG2 PPRE cis-element reporter, Attagene transcription factor profiling; actives raise or lower the signal
# In short: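 HepG2 cells transiently transfected with multiplexed cis-element reporter units measure endogenous transcription factor activity. After 24 h compound exposure, reporter mRNA is quantified by RT-PCR, 6-FAM labeling, HpaI digestion and capillary electrophoresis; bidirectional fits are made against DMSO baseline.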
# [14] = ATG_RORE_CIS: Attagene CIS-FACTORIAL HepG2 Assay for human RAR-related Orphan Receptor Element (RORE) (AID 2282959); conditions: HepG2 Attagene cis-factorial RORE reporter, mRNA; actives raise or lower the signal
# In short: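 HepG2 cells transiently transfected with multiple cis-element reporter transcription units, exposed to chemical for 24 h. Reporter mRNA quantified by RT-PCR, 6-FAM primer-extension labeling, HpaI digestion and capillary electrophoresis; bidirectional fit versus DMSO baseline.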
# [15] = ATG_Sox_CIS: Attagene CIS-FACTORIAL HepG2 Assay for human SRY-box transcription factor (SOX) (AID 2282960); conditions: HepG2 Attagene cis-factorial SOX reporter, mRNA; actives raise or lower the signal
# In short: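 HepG2 cells transiently transfected with cis-element-driven multiple reporter transcription units, dosed 24 h; reporter mRNA measured by RT-PCR, FAM labelling, HpaI digestion and capillary electrophoresis. Bidirectional fit versus DMSO baseline.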
# [16] = molecular target: Transcription factor Sp1 (Homo sapiens) (UniProt P08047); assay: ATG_Sp1_CIS: Attagene CIS-FACTORIAL HepG2 Assay for human Specificity Protein 1 (Sp1) (AID 2282961); conditions: HepG2 Sp1 cis-reporter transcription, actives raise or lower the signal
# Sequence of Transcription factor Sp1 (Homo sapiens) (P08047 whole entry, looked up): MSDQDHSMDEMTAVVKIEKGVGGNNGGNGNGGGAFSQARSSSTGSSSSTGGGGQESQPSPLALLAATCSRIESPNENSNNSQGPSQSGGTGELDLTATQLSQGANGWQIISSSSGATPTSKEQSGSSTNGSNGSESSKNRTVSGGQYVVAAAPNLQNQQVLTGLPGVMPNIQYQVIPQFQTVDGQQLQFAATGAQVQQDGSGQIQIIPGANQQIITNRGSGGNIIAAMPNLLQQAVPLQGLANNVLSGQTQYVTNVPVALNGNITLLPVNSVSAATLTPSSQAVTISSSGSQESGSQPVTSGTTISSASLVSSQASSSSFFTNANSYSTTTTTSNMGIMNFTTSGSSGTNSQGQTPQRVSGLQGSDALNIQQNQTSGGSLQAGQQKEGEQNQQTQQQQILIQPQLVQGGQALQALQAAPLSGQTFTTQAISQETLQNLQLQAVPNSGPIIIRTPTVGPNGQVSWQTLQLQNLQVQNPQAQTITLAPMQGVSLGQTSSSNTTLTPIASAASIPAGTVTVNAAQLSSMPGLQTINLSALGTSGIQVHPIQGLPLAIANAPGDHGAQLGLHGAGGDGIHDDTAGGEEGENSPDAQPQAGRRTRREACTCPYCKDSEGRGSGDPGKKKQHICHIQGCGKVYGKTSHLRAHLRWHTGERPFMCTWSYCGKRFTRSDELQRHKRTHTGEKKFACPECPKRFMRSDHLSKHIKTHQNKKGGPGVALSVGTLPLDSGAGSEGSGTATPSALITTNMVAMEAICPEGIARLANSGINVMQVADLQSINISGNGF
# In short: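 HepG2 cells transiently transfected with multiple reporter transcription units driven by cis-regulatory elements; Sp1-responsive reporter mRNA measured 24 h after dosing by RT-PCR and capillary electrophoresis fluorescence, fitted bidirectionally against DMSO baseline.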
# [17] = ATG_SREBP_CIS: Attagene CIS-FACTORIAL HepG2 Assay for human Sterol Regulatory Element Binding (SREBP) (AID 2282962); conditions: HepG2 Attagene cis-factorial SREBP reporter, mRNA; actives raise or lower the signal
# In short: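 Endogenous factor activity is measured in HepG2 through multiplexed reporter units under cis-element control. Following a 24 h incubation, reporter transcripts are reverse-transcribed, PCR-amplified and sized by capillary electrophoresis; activity is fitted in both directions relative to DMSO.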
# [18] = molecular target: Signal transducer and activator of transcription 3 (Homo sapiens) (UniProt P40763); assay: ATG_STAT3_CIS: Attagene CIS-FACTORIAL HepG2 Assay for human Signal Transducer and Activator of Transcription 3 (STAT3) (AID 2282963); conditions: HepG2, Attagene cis-factorial STAT3 reporter transcription; actives raise or lower the signal
# Sequence of Signal transducer and activator of transcription 3 (Homo sapiens) (P40763 whole entry, looked up): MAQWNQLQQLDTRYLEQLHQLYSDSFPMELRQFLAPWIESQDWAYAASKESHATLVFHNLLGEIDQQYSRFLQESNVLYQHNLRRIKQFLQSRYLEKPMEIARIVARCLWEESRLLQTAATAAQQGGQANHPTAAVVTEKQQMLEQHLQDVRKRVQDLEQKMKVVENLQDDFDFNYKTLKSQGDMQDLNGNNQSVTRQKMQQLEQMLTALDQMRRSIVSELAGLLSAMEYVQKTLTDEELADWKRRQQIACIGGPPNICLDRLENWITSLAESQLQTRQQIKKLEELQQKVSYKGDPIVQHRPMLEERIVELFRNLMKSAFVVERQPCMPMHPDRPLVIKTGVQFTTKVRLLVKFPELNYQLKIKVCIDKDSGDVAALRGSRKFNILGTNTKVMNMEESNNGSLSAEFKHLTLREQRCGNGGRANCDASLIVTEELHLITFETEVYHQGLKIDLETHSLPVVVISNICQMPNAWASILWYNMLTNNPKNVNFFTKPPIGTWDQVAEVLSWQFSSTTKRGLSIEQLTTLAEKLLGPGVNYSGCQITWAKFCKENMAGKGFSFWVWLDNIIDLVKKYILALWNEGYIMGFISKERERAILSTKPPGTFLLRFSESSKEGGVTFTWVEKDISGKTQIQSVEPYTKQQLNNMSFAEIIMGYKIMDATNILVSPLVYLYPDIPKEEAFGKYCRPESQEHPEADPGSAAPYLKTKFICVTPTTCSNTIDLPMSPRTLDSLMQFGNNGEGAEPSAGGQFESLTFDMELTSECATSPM
# In short: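 HepG2, MRTU-transfected, 24 h dosing. RNA → RT → PCR → FAM label → HpaI → CE. Bidirectional fit vs DMSO.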
# [19] = ATG_TA_CIS: Attagene CIS-FACTORIAL HepG2 Assay for human TA Basal Promoter (AID 2282964); conditions: HepG2 Attagene CIS-factorial TA basal promoter reporter; actives raise or lower the signal
# In short: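 HepG2 cells transiently transfected with multiple reporter units under cis promoter elements, reporting endogenous transcription factor activity; this endpoint tracks the TA basal promoter as background control. Reporter mRNA after 24 h dosing measured by RT-PCR/capillary electrophoresis; bidirectional fits versus DMSO.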
# [20] = ATG_TCF_b_cat_CIS: Attagene CIS-FACTORIAL HepG2 Assay for human T-Cell-Factor with beta-catenin (TCF/b-cat) (AID 2282965); conditions: HepG2 TCF/beta-catenin cis-reporter transcription, actives raise or lower the signal
# In short: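 In this cis-format system, transfected HepG2 cells report endogenous transcription factor activity. Readout after 24 h exposure is reporter transcript abundance from RT-PCR and capillary electrophoresis, analysed for gain or loss of signal versus DMSO.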
smiles,measurement,setting,value
CCCC(C)C=O (centres undefined),outcome,[1],inactive
same,outcome,[2],inactive
same,outcome,[3],inactive
same,outcome,[4],inactive
same,outcome,[5],inactive
same,outcome,[6],inactive
same,outcome,[7],inactive
same,outcome,[8],inactive
same,outcome,[9],inactive
same,outcome,[10],inactive
same,outcome,[11],inactive
same,outcome,[12],inactive
same,outcome,[13],inactive
same,outcome,[14],inactive
same,outcome,[15],inactive
same,outcome,[16],inactive
same,outcome,[17],inactive
same,outcome,[18],inactive
same,outcome,[19],inactive
same,outcome,[20],inactive
Cc1c(Cl)c(=O)oc2cc(O)ccc12,outcome,[1],inactive
same,outcome,[2],inactive
same,outcome,[3],inactive
same,outcome,[4],inactive
same,outcome,[5],inactive
same,outcome,[6],inactive
same,outcome,[7],inactive
same,outcome,[8],inactive
same,outcome,[9],inactive
same,AC50,[10],37.3 µM (active)
same,outcome,[11],inactive
same,AC50,[12],70.3 µM (active)
same,outcome,[13],inactive
same,outcome,[14],inactive
same,AC50,[16],26.8 µM (active)
same,AC50,[17],120 µM (active)
same,outcome,[18],inactive
same,outcome,[19],inactive
same,outcome,[20],inactive
CC1CCC2CC1C2(C)C (centres undefined),outcome,[1],inactive
same,outcome,[2],inactive
same,outcome,[3],inactive
same,outcome,[4],inactive
same,outcome,[5],inactive
same,outcome,[6],inactive
same,outcome,[7],inactive
same,outcome,[8],inactive
same,outcome,[10],inactive
same,outcome,[11],inactive
same,outcome,[12],inactive
same,outcome,[15],inactive
same,outcome,[16],inactive
same,outcome,[18],inactive
same,outcome,[19],inactive
same,outcome,[20],inactive
CCc1c(C)cc(N)c(CC)c1N,outcome,[1],inactive
same,outcome,[2],inactive
same,outcome,[3],inactive
same,outcome,[4],inactive
same,outcome,[5],inactive
same,outcome,[6],inactive
same,outcome,[7],inactive
same,outcome,[8],inactive
same,outcome,[9],inactive
same,outcome,[10],inactive
same,outcome,[11],inactive
same,AC50,[12],64.5 µM (active)
same,outcome,[13],inactive
same,outcome,[14],inactive
same,outcome,[16],inactive
same,outcome,[17],inactive
same,outcome,[18],inactive
same,outcome,[19],inactive
same,outcome,[20],inactive

# Reference: PubChem BioAssay (EPA / NIEHS)
